Results reported in PubChem BioAssay (NCATS).
Unmarked numbers belong to inactive results. Results filed as inconclusive are left out. A call without a number means that no potency is given here. Activity calls are given as the source filed them. The call rests on the fitted dose curve; in most records, active means well fitted curve in the direction sought with a large enough effect; inconclusive means small, poorly fitted or top-dose-only effect, or another doubt; inactive means no such curve, though single readings can be large; an effect the other way counts as inactive or inconclusive.

How the values were obtained:
[1] = test system: Zika virus NS2B-NS3 protease (linked construct); test: Primary screen NINDS Rhodamine qHTS for Zika virus inhibitors (AID 1347160); further: nearly all actives have a fitted effect of over 55% in size; further: potency means the concentration at half of the fitted maximal effect
Outline: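 Rhodamine110-peptide cleavage (1.5 µM substrate) by 25 nM linked NS2B-NS3 enzyme at pH 8.0 (Tris, Tween 20), after 15 min RT preincubation with compounds; 15-min fluorescence change normalized to controls and Hill-fitted.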

[2] = OV-KATE Cancer Cell Toxicity qHTS against the NCATS CANVASS Library (AID 1347345)
Outline: (§1)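 1000 cells/well; 4 h settle; 11-pnt titration; 72 h, 37 degrees C, 5% CO2; CellTiter-Glo, 15min RT; luminescence read.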

[3] = HPAF-II Cancer Cell Toxicity qHTS against the NCATS CANVASS Library (AID 1347346); further: series mostly up to about 38 µM; nearly all actives have a fitted effect of over 55% in size
Outline: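 First, HPAF-II cells are plated (1000 cells/well) and held 4 h at 37 degrees C. Next, compounds are pin-transferred as an 11-point series. After 72 h, CellTiter-Glo is added and luminescence measured.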

[4] = UWB1.289 Cancer Cell Toxicity qHTS against the NCATS CANVASS Library (AID 1347347); further: nearly all actives have a fitted effect of over 60% in size
Outline: as §1

[5] = Panc-1005 Cancer Cell Toxicity qHTS against the NCATS CANVASS Library (AID 1347349); further: series mostly up to about 38 µM; nearly all actives have a fitted effect of over 60% in size
Outline: as §1

[6] = U-118MG Cancer Cell Toxicity qHTS against the NCATS CANVASS Library (AID 1347351); further: series mostly up to about 38 µM
Outline: as §1

[7] = COV-362 Cancer Cell Toxicity qHTS against the NCATS CANVASS Library (AID 1347352); further: series mostly up to about 38 µM
Outline: (§2)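 First, 1000 cells go into each well and rest for 4 hours. Next, an 11-point dilution range is pinned in. Plates then incubate 72 hours before CellTiter-Glo addition and luminescence reading.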

[8] = A2780 Cisplatin Sensitive Ovarian Cancer Cell Toxicity qHTS against the NCATS CANVASS Library (AID 1347353); further: nearly all actives have a fitted effect of over 60% in size
Outline: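 Cells are plated at 750 per well and rest for 4 hours. Compounds are added across eleven concentrations, and incubated 72 hours before ATP is quantified by luminescence.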

[9] = UWB1.289-WTBRCA1 Cancer Cell Toxicity qHTS against the NCATS CANVASS Library (AID 1347354)
Outline: as §2

[10] = HEK293 18hr Apoptosis Induction qHTS against the NCATS CANVASS Library (AID 1347357)
Outline: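 Cells seeded at 500/well in DMEM + 10% FBS. Compounds pinned, 11 concentrations. 18 h, 37 degrees C/5% CO2. Caspase-Glo 3/7 added, 15 min RT dark, luminescence read.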

[11] = HEK293 12hr Apoptosis Induction qHTS against the NCATS CANVASS Library (AID 1347361)
Outline: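 Cells are seeded, dosed with an 11-point compound series and incubated 12 hours. Caspase-3/7 activity is detected by luminescent DEVD-substrate reagent after 15 minutes at room temperature.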

[12] = qHTS for ATAD5 Agonist screened against the NCATS CANVASS Library (AID 1347367);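 further: luciferase reporter driven by ATAD5 which rises upon DNA damage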
Outline: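 HEK293T-ATAD5 luc reporter; 2000 cells/well; 5hr settle; cpd 11-pt qHTS; 16hr 37C 5% CO2 dark; viability by CellTiter-Fluor (AFC fluorescence); then luciferase luminescence, 30min RT.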

[13] = MCF7 Cancer Cell Toxicity qHTS against the NCATS CANVASS Library (AID 1347369)
Outline: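 Cells seeded at 500/well, then compound pinned. Plates incubated 72 hr at 37C, 5% CO2. CellTiterGlo added; luminescence read.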

[14] = qHTS for ATAD5 Antagonist screened against the NCATS CANVASS Library (AID 1347370);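 further: HEK293T cells carrying an ATAD5 luciferase reporter co-treated with 10 µM 5-fluorouridine; series mostly up to about 46 µM; nearly all actives have a fitted effect of over 65% in size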
Outline: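 Compounds (11-point) co-dosed with 10 µM 5-FUrd for 16 h at 37 °C onto HEK293T-ATAD5 luciferase reporter cells. Viability measured by CellTiter-Fluor fluorescence, then ATAD5 reporter signal by luminescence.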

[15] = J3T Cancer Cell Toxicity qHTS against the NCATS CANVASS Library (AID 1347371)
Outline: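 Luminescence from CellTiterGlo, reporting cellular ATP, serves as the viability measure after 72 hr compound treatment of J3T canine glioma cells seeded at 500 cells/well.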

[16] = target: Nuclear receptor subfamily 1 group I member 3 (Homo sapiens) (UniProt Q14994); test: qHTS for Constitutive Androstane Receptor (CAR) Agonist screened against the NCATS CANVASS Library (AID 1347373);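 further: every well also contained 1.5 µM PK11195 alongside the test compound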
Outline: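 Cells were plated and allowed to attach for 4hr, then dosed with compound in an 11-point series alongside 1.5uM PK11195. After 24hr at 37C, viability was measured fluorometrically and CAR-driven CYP2B6 reporter luminescence was recorded.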

[17] = qHTS for Inflammasome Signaling Inhibitors: IL-1-beta AlphaLISA screen against the NCATS CANVASS Library (AID 1347379);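 further: human THP-1 cells primed with LPS then triggered with ATP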
Outline: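 Secreted IL-1B from human THP-1 cells quantified by AlphaLISA 16 hr after compound addition (final up to 57.5 uM). A 1 hr compound pretreatment preceded inflammasome activation with 250 ng/mL LPS plus 1.25 mM ATP (final).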

[18] = Inflammasome Signaling qHTS Counterscreen: IL-1-beta AlphaLISA counterscreen against the NCATS CANVASS Library (AID 1347381);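 further: cell-free check with purified IL-1β in medium and no THP-1 cells; series mostly up to about 57 µM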
Outline: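 Purified IL-1-beta (4 pg/well) + compound, 11-pt conc. series; acceptor beads 6 ug/mL + biotin-Ab 0.6 nM final, 1 h RT; SA-donor 24 ug/ml final, 30 min dark RT; read ex 680/em 615.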

[19] = Cytotoxicity qHTS for assessment of Hepg2 cells membrane integrity screened against the NCATS CANVASS Library (AID 1347387)
Outline: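 Cells were seeded at 2000 per well and left overnight to attach. Compounds were pin-transferred to give 0.59 nM - 46 uM in an 11-point series and incubated 5 hr at 37C. CytoTox-ONE reagent was added and, after 10 min at room temperature, fluorescence (ex 560, em 590 nm) was read.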

[20] = Vero-766 cells viability qHTS against the NCATS CANVASS Library: Counterscreen for Zika virus inhibition assay (AID 1347394); further: series mostly up to about 46 µM; nearly all actives have a fitted effect of over 60% in size
Outline: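 Vero 766, no virus; 1000 cells/well; o/n attach; cpd 11-pt; 72 h, 37C, 5% CO2; CTG luminescence; cell-free media wells = 100% inhibition.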

Chain of Nuclear receptor subfamily 1 group I member 3 (Homo sapiens) (Q14994 whole entry, looked up): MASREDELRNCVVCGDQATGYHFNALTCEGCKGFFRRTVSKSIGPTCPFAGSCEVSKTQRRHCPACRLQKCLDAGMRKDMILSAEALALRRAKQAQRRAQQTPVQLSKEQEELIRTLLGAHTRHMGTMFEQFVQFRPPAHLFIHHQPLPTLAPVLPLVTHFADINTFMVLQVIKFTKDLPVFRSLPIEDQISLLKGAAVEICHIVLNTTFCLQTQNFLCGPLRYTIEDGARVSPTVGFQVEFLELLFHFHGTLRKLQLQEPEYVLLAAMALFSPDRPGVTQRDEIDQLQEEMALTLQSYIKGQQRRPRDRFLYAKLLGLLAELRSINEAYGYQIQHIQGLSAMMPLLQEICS

Structure (SMILES)	Potency [1]	Potency [2]	Potency [3]	Potency [4]	Potency [5]	Potency [6]	Potency [7]	Potency [8]	Potency [9]	Potency [10]	Potency [11]	Potency [12]	Potency [13]	Potency [14]	Potency [15]	outcome [16]	Potency [17]	outcome [18]	outcome [19]	Potency [20]
C=C1C[C@@]23C=CC(=O)[C@@](C)(CCC(=O)Nc4c(O)ccc(C(=O)O)c4O)C2C[C@@H]1C(O)C3 (stereo partly drawn)	44 µM (active)	inactive	inactive	inactive	inactive	inactive	inactive	inactive	inactive	inactive	inactive	inactive	inactive	inactive	inactive	inactive	inactive	inactive	inactive	inactive
CC(O)/C=C/C1(O)C(C)(C)CC(O)CC1(C)O (stereo not drawn)	inactive	inactive	inactive	inactive	inactive	inactive	inactive	inactive	inactive	inactive	inactive	inactive	inactive	inactive	inactive	inactive	inactive	inactive	inactive	inactive
CS/C=C/C(N)=O	inactive	inactive	inactive	inactive	inactive	inactive	inactive	inactive	inactive	inactive	inactive	inactive	inactive	inactive	inactive	inactive	inactive	inactive	inactive	inactive
CC(=O)NC[C@@H]1O[C@H](CC/C=C(C)/C(C)=C/C=O)[C@H](C)C[C@H]1O	49.3 µM (active)	inactive	inactive	inactive	inactive	inactive	inactive	–	inactive	inactive	inactive	inactive	inactive	inactive	inactive	inactive	inactive	inactive	inactive	inactive
C[C@@H]1C(=O)[C@]23CC[C@H]1C[C@]21O[C@H]2C(C)(C)C=CC(=O)[C@]23COC1=O	inactive	inactive	inactive	inactive	inactive	inactive	inactive	inactive	inactive	inactive	inactive	inactive	inactive	inactive	inactive	inactive	inactive	inactive	inactive	inactive
CN1C(=O)C2C(N=CN2C)N(C)C1=O (stereo not drawn)	inactive	inactive	inactive	inactive	inactive	–	inactive	inactive	inactive	inactive	inactive	inactive	inactive	inactive	inactive	inactive	inactive	inactive	inactive	inactive
